# In ChEMBL document CHEMBL3988442, “University of Dundee, Small-Polar-MMV Screening Library” (2021):
# Out of some 48,000 compounds screened, about 13,000 (27%) showed an effect of 50% or more. Some of the results follow.
# System: Wolbachia pipientis
# Assay: Anti-Wolbachia Cell-Based Screen
# Type: functional
# Design: scale not given: in the data most compounds retested in dose-response had high values
# Settings: 5 µM
row,Structure (SMILES),Percent Effect [%]
1,CC(C)C(C(=O)NC1CC1)n1cnc2cc(F)c(F)cc21 (centres undefined),15.81
2,CC(NCCCn1ccnc1)c1ccc(N2CCCS2(=O)=O)cc1 (centres undefined),-4.666
3,CNC(=O)CC1COCCN1C(=O)C1(c2ccc(Cl)cc2)CCC1 (centres undefined),-7.784
4,CCS(=O)(=O)N1CCC2(CC1)CN(CC1CCOC1)c1ccccc12.O=C(O)C(F)(F)F (centres undefined),101.7
5,O=C(NCCC1=CCCCC1)c1ccc(-n2cccc2)nc1,122.4
6,CC(NCc1ccc(C(N)=O)cc1)c1ccc(Cl)c(Cl)c1.Cl (centres undefined),-6.625
7,Cc1nc(N2CCOCC2)nc2c1CCN(C(=O)C1(C#N)CC1)CC2,-22.43
8,COCCNC(=O)N1CCOCC1c1c(C)nn(C)c1C (centres undefined),-9.833
9,CN(CCOc1ccccc1)C(=O)Nc1cccn(C)c1=O,-7.911
10,COCCn1ccc2ccc(NC(=O)NCc3noc(C)n3)cc21,-17.56
11,O=C(c1cccc(C(F)(F)F)c1)N1CC(=O)N(C2CCC2)CC(O)C1 (centres undefined),119.9
12,Cc1csc2c(=O)n(CCN3CCNCC3)cnc12,-1.772
13,O=C(NC1CC1)N1CCCC2(CCCCN2)C1.O=C(O)C(F)(F)F (centres undefined),-8.648
14,CCCc1nnsc1C(=O)N1CCN(CC(C)O)CC1.Cl (centres undefined),3.712
15,COCCN1CCC(NCc2cc(F)ccc2F)C1 (centres undefined),105
16,COc1ccc(C2=CCN(C(=O)C3CCS(=O)(=O)C3)CC2)cc1 (centres undefined),136.7
17,Cc1nccn1-c1cc(CNC(=O)COCC2CC2)ccn1,-10.58
18,CN(c1ccccc1)S(=O)(=O)c1cc2c(c(C(=O)O)c1)OCCO2,4.597
19,CN1CCN([C@@H]2CN(C(=O)c3cc4ccc(F)cc4[nH]3)C[C@H]2O)CC1,68.22
20,Cc1cnn(CCC(=O)Nc2cccnc2N2CCC(CO)CC2)c1,-13.92
21,Cc1nnc(CN(C)CCOc2cccc(Cl)c2)o1,6.512
22,Cc1nccc([C@H]2C[C@@H]3CCN(S(=O)(=O)N(C)C)C[C@H]3O2)n1,-8.198

row,Structure (SMILES),Percent Effect [%]
1,CC(C)Cc1cc(NC(=O)N2CCC(Oc3cccnc3)C2)n(C)n1 (centres undefined),-4.031
2,COc1ncccc1NC(=O)NCC1CCS(=O)(=O)C1 (centres undefined),-8.215
3,CCOc1ccc(CN(C)C(=O)NC(C)c2nncn2C)cc1 (centres undefined),-12.44
4,OCCN1CCCCC1c1cc[nH]n1 (centres undefined),167
5,O=C(C[S+]([O-])Cc1cccc(Cl)c1)NC1CCCC1 (centres undefined),-4.291
6,CCOc1ncccc1CNC(=O)Nc1ccc(OC)c(OC)c1,124
7,CC(C)n1nc(Cn2cccc2)c2c1CN(C1CCOCC1)C2.O=C(O)C(F)(F)F,-6.023
8,CN1CCOCC2(CCCN(C(=O)c3cn(C)cn3)C2)C1.O=C(O)C(F)(F)F (centres undefined),-3.228
9,CN(Cc1ccco1)C(=O)NCC(c1cccs1)N(C)C (centres undefined),1.793
10,CCc1cnc(NC2CCc3c(ccc(=O)n3C)C2)nc1 (centres undefined),-4.602
11,Cn1cnc(S(=O)(=O)N2C[C@H](OCC3CC3)[C@H]3OCCC[C@H]32)c1.O=C(O)C(F)(F)F,-7.803
12,CN(CC(=O)NCC(F)(F)F)C(=O)c1ccc(C(=O)OC(C)(C)C)cc1,91.82
13,Cc1[nH]c(-c2ccccc2)nc1C(=O)N1CCc2[nH]cnc2C1C(=O)O (centres undefined),-27.35
14,Cc1ccc(O)c(CN2CCc3nc(-c4cccnc4)nc(O)c3C2)c1,101.6
15,Cc1c(C2NC3(CCCC3)C(=O)N2CC2CC2)cc(C#N)n1C (centres undefined),-11.2
16,c1ccc(C2(NCC3CNc4ccnn4C3)CCC2)cc1 (centres undefined),81.61
17,CCC1CCCN(Cc2nc3ccccc3c(=O)[nH]2)C1 (centres undefined),-14.75
18,CN1CCN([C@@H]2CCN(C3CCOC3)[C@H]2Cc2cnn(C)c2)CC1.O=C(O)C(F)(F)F.O=C(O)C(F)(F)F.O=C(O)C(F)(F)F (some centres undefined),-5.901
19,COC(=O)c1c(Cl)c(C2CC2)nc2onc(C)c12,129
20,CC(C)NC(=O)N1CCC2(CC1)COc1ccccc1S(=O)(=O)N(C)C2,105.4
21,O=C(CNC(=O)C1CC1)NCCOc1cccc(Cl)c1Cl,3.053
22,COc1ccc(C(=O)Cn2cnnc2[S+](C)[O-])cc1Cl (centres undefined),-30.86

row,Structure (SMILES),Percent Effect [%]
1,O=C(O)C(F)(F)F.O=C(O)C(F)(F)F.O=C(O)C(F)(F)F.c1cc(CN2C[C@@H]3OCCN(CCN4CCCC4)[C@@H]3C2)cs1,-11.54
2,O=C(O)c1ccccc1-c1ccc(CN2CCC(CO)C2)cc1 (centres undefined),100.7
3,CCc1nc(C2CCCN2C(=O)c2nccnc2N)no1 (centres undefined),-19.66
4,CN(C)C(=O)CCCS(=O)(=O)Cc1cc(Cl)c2c(c1)OCCO2,4.566
5,O=C(Nc1cccc(C(F)(F)F)c1)N1CCN(CCn2ccnc2)CC1,2.864
6,COCC(C)NC(=O)c1nnn(-c2ccc(F)cc2)n1 (centres undefined),-1.834
7,Cc1cc(C)c(CNC(=O)NCCNc2ccccn2)c(=O)[nH]1,9.095
8,O=C1CN(CCCNC(=O)Nc2cccc(Cl)c2F)CCN1,1.597
9,Cc1ccc(NCc2ncc(C(C)(C)C)o2)c(Cl)c1,-11.33
10,Cc1nc(CN(C)C2CCN(CCCOc3ccc(F)cc3)C2)no1 (centres undefined),112.3
11,CN1CCN(Cc2cnn(-c3ccc(F)cc3)c2)[C@H]2CS(=O)(=O)C[C@H]21,-6.219
12,CC(C)CNC(=O)CN(C)S(C)(=O)=O,111.5
13,Cc1cc(C)c(Cn2cncn2)cc1CN1CCC(CN)C1 (centres undefined),-0.9295
14,FC(F)(F)CCN(Cc1ccon1)C1CCC1,0.2197
15,CN(CC(C)(C)C)c1ccc(C(=O)NCCCc2ccccn2)cn1,-1.973
16,COc1ncc(C2(O)CCN(Cc3ccccc3O)CC2)c(OC)n1,-6.313
17,COCCN(Cc1ccccc1)c1cc(C)ncn1,-9.961
18,CN(CC(=O)N(C)C1CCCCC1)Cc1nc2c(cnn2C)c(=O)[nH]1,2.622
19,Cc1cccc(CNC2CCCc3c2cnn3C)c1.Cl (centres undefined),0.5584
20,CCNC(=O)N1CCC2(CC1)CCn1c(-c3cccc(OC)c3)cnc12,-4.783
21,COc1cc(C)c(CN2CCC3(CC2)[C@H](O)C[C@@H]3OCCN)cc1C,3.65
22,Cc1cc(C(=O)N[C@@H]2CCNC[C@H]2O)ccc1Cl,-15.13

row,Structure (SMILES),Percent Effect [%]
1,O=C(NCC1CC1)C1CSCN1S(=O)(=O)c1cccc(F)c1 (centres undefined),-6.551
2,CN(C)CCN1CCOC2(CCN(c3nccs3)CC2)c2ccccc21,-12.88
3,CC(C)CC(=O)N1CCC2(CC1)OC(C(N)=O)Cn1ccnc12.O=C(O)C(F)(F)F (centres undefined),113.8
4,CCCc1n[nH]c(C2CN(CCn3cccn3)CCO2)n1 (centres undefined),-0.7272
5,Cc1[nH]c(=O)[nH]c(=O)c1CN1CCCC(CCc2c(F)cccc2F)C1 (centres undefined),-22.77
6,COCCCC1(C(=O)O)CCCN(C(=O)c2ccc(C(C)C)[nH]c2=O)C1 (centres undefined),4.25
7,Cc1cccc(CC(=O)Nc2cccnc2N2CCC(CO)CC2)c1,-12.05
8,O=C(CCc1nccs1)N1CCN(c2ncccn2)CC1,-7.196
9,CN(C)C(=O)[C@@H]1C[C@@H]2CCN(C3CCOCC3)C[C@H]2O1.O=C(O)C(F)(F)F,104.8
10,O=C(c1cc(Cl)c2c(c1)OCCCO2)N(CC1CCOC1)C1CC1 (centres undefined),-3.487
11,Cc1noc(C)c1CN(C)C(=O)C1CCCCN1CC(C)C (centres undefined),0.6295
12,Cc1nc(C2CCCN2C(=O)CNS(C)(=O)=O)no1 (centres undefined),-1.869
13,Cc1ccc(C(=O)NCc2ccc(N(C)C)cc2)cn1,-15.59
14,O=C(O)C(F)(F)F.c1cnc(N2CCO[C@H]3CN(Cc4c[nH]cn4)C[C@H]32)cn1,2.338
15,OC1(CNCc2ccc(F)c(C(F)(F)F)c2)CCOC1 (centres undefined),-11.97
16,Cc1cc(-c2c[nH]nc2C2CCCCN2C(=O)c2ccccc2)on1 (centres undefined),116.8
17,CCCc1nc(C)c(C(=O)Nc2cccc(C)n2)s1,125.8
18,Cc1ccc(N2C[C@H]3CCC[C@@H](CN(C)C)[C@H]3C2)nn1.O=C(O)C(F)(F)F,-2.322
19,Cc1ccc(NCCCNC(=O)C2CC3(CCNCC3)CN2C)nc1 (centres undefined),-3.217
20,O=C(O)C(F)(F)F.O=C1CCC2(CCCN(C(=O)c3ccccn3)CC2)N1 (centres undefined),-22.06
21,CCn1nccc1CNC(=O)C1CCCC1,10.33
22,CCN(C)C(=O)c1ccc2c(c1)C(c1nc[nH]n1)CN2S(C)(=O)=O (centres undefined),-2.777

row,Structure (SMILES),Percent Effect [%]
1,O=C(CSCCN1CCOCC1)N1CCc2ccccc2C1,125
2,CC(C)(C)c1n[nH]c(C2CN(C(=O)c3ccsc3)CCO2)n1 (centres undefined),-3.296
3,CCOc1ccc(CN2CCC3(CC2)CNC(=O)C3)cn1,-1.206
4,O=C1CC(NS(=O)(=O)N2CCOCC2)CN1CCc1ccccc1 (centres undefined),3.785
5,COc1ccc(-c2cc(C(=O)NCCCn3ccnc3C)n(C)n2)cc1,159.9
6,CN1CCCN(C(=O)c2nc3c(n2C)CCN(c2ncccn2)C3)CC1,6.305
7,COCC(=O)N1CC[C@@H](N2CCOCC2)[C@@H]1Cc1ccccc1,-5.655
8,CCCn1ncc(C(=O)N(Cc2cccnc2)C[C@@H]2CCC(=O)N2)c1C,-6.874
9,COCCn1cnc2ccc(NC(=O)c3c(C)noc3C)cc2c1=O,114.6
10,Cc1ccc(NC2CCN(C(=O)c3c(C)noc3C)CC2)nn1,4.919
11,CC1(C)CN(C(=O)NCCc2ccn(-c3ccccc3)n2)CCO1,-7.348
12,COc1ccc2cc(CNc3c(C)nn(C(C)C)c3C)ccc2c1,-4.986
13,COc1ccccc1C1(O)CCCN(C(=O)c2csc(C(C)=O)c2)C1 (centres undefined),80.49
14,Cc1nc(CCN(C)C(=O)CN2C(=O)OC[C@@H]2c2ccccc2)no1,2.107
15,Cc1cc(C)n(C2CN(C(=O)Cn3c(=O)c(C)nc4ccccc43)C2)n1,-1.32
16,CCNC(=O)NC(=O)CNc1cc(C#N)ccc1OCC,107.7
17,COc1cc(N2CCC(c3nccn3Cc3cccnc3)CC2)ncn1,2.829
18,Cc1nn(CN(CC2CCOC2)C2CC2)c(=O)c2ccccc12 (centres undefined),-4.031
19,O=C(O)c1ccc(CC2CCN(Cc3ccc(-c4cc[nH]n4)o3)C2)cc1 (centres undefined),103.3
20,Cc1ccc2c(C(=O)N(C)C)cc(-c3cnn(CCO)c3)nc2c1C,115.7
21,CCN(C)Cc1n[nH]c(=O)n1-c1ccc(C)c(C)c1,100.3
